Values joined by “and” are separate entries in the source; they are usually repeats but may differ in a detail not shown here. Equal values may be shown once. Records with an inconclusive call do not appear. Active and inactive are the calls of the source. Unless noted, no rule for the calls is given here.
Columns and labels:
[1] = qHTS Assay for Identifying Gametocytocidal Compounds (AID 743244; active = well fitted curve in the direction sought with a large enough effect; an effect the other way counts as inactive or inconclusive; also: potency is read from the fitted curve at half-maximal effect;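 as to max response: % is scaled to controls: 0 for no effect and ±100 for the full control effect; actives lower the fluorescent signal which means gametocytes are killed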); conditions: P. falciparum 3D7 stage III-V gametocytes, alamarBlue, 72 h; max response: stronger effect = lower value
Summary of the method: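 Late gametocytes (III–V), P. falciparum 3D7; 72 h drug, then 24 h alamarBlue; resazurin reduction read by fluorescence.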

[2] = qHTS profiling of the MIPE4 collection as inhibitors of Plasmodium falciparum (3D7) proliferation (AID 743344);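 also: scaled between DMSO vehicle wells and 0.29 µM artemisinin as full inhibition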; conditions: P. falciparum 3D7 in erythrocytes, SYBR Green DNA fluorescence, 72 h; at 28.5 µM (top of the series) unless noted
Summary of the method: (§1)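 Erythrocytes infected with P. falciparum (0.3% parasitemia, 2.5% hematocrit) incubated with compounds 72 h at 37 C, 5% CO2. Lysis with saponin/Triton buffer containing SYBR Green I, overnight at room temperature in the dark; DNA fluorescence (485/535 nm) normalised to 0.29 uM artemisinin and DMSO.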

[3] = qHTS profiling of the MIPE4 collection as inhibitors of Plasmodium falciparum (DD2) proliferation (AID 743345); conditions: P. falciparum Dd2 in erythrocytes, SYBR Green DNA, 72 h; at 28.5 µM (top of the series) unless noted
Summary of the method: as §1

[4] = qHTS profiling of the MIPE4 collection as inhibitors of Plasmodium falciparum (DD2) proliferation (Rep 2) (AID 743346); conditions: P. falciparum Dd2 in erythrocytes, SYBR Green DNA, 72 h; at 28.5 µM (top of the series) unless noted
Summary of the method: as §1

[5] = qHTS profiling of the MIPE4 collection as inhibitors of Plasmodium falciparum (HB3) proliferation (AID 743347);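 also: plate controls were DMSO vehicle wells for no effect and artemisinin wells for full effect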; conditions: P. falciparum HB3 in erythrocytes, SYBR Green DNA, 72 h; at 28.5 µM (top of the series) unless noted
Summary of the method: as §1

[6] = qHTS for compounds that reverse cellular toxicity of Amyloid beta (A-beta) peptide in yeast: LOPAC Validation Assay (AID 720559; active = well fitted curve in the direction sought with a large enough effect; an effect the other way counts as inactive or inconclusive;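 also: plate controls were DMSO for no effect and equimolar ferric chloride plus clioquinol rescue for full effect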)
Summary of the method: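 Medium dispensed, compounds pinned, A-beta yeast suspension added; plates held at 30 C for 48 hr; absorbance measured at 600 nm to gauge growth; values scaled between DMSO and FeCl3/clioquinol (equimolar) controls.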

[7] = qHTS for Activators of Parkin Expression: LOPAC Validation Assay (NLuc Reporter) (AID 720572; active = well fitted curve in the direction sought with a large enough effect; an effect the other way counts as inactive or inconclusive)
Summary of the method: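 Parkin promoter-driven FLuc/NLuc neuronal reporter cells; 24 h plating, 7-pt dose response, 24 h at 37 C/5% CO2; FLuc then NanoLuc reagent, 10 min each, luminescence; DMSO/positive control normalized.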

[8] = qHTS for Activators of Parkin Expression: LOPAC Validation Assay (FLuc Reporter) (AID 720573; active = well fitted curve in the direction sought with a large enough effect; an effect the other way counts as inactive or inconclusive)
Summary of the method: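 Cells seeded, 24 h; compounds pinned, 7-pt dose response; 24 h at 37 C/5% CO2; volume reduced; FLuc reagent 10 min RT; luminescence read. Normalization: DMSO = 0, positive control = 100%.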

[9] = molecular target: T1, Hexokinase-4 (Homo sapiens) + Glucokinase regulatory protein (Homo sapiens) (UniProt P35557+Q14397); assay: qHTS assay for inhibitors of recombinant human GCK-GKRP interaction: Diaphorase-coupled assay (AID 743205; active = well fitted curve in the direction sought with a large enough effect; an effect the other way counts as inactive or inconclusive)
T1 sequence (P35557 whole entry, looked up): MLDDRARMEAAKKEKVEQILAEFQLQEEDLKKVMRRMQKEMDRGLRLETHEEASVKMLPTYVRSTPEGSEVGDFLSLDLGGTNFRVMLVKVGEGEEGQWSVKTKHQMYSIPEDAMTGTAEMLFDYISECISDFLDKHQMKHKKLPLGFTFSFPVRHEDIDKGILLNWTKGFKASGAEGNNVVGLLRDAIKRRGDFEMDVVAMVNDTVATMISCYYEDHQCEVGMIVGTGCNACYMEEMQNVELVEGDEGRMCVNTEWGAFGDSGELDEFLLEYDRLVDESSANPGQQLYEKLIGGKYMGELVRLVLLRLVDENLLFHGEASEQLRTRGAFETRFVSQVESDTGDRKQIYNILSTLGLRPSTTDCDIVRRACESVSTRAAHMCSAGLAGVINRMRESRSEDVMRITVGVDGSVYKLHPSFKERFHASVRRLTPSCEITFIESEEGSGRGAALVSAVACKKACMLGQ
T1 sequence (Q14397 whole entry, looked up): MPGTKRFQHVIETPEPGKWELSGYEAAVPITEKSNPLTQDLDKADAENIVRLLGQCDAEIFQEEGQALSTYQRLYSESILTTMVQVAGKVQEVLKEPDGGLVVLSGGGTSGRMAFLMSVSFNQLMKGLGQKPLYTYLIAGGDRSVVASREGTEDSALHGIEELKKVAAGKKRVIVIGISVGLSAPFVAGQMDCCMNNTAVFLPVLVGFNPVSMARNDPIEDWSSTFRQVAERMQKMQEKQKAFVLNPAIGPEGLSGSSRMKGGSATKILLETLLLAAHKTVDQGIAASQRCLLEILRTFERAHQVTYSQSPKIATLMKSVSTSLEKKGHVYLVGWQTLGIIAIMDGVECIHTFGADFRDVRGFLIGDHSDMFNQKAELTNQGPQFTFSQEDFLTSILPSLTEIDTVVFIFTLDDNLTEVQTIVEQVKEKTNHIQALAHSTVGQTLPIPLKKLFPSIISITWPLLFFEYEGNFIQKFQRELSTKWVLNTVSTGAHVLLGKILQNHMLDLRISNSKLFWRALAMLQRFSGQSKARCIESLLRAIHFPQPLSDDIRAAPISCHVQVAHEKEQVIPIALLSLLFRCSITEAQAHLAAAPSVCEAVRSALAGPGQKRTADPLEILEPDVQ
Summary of the method: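 25 mM Hepes pH 7.6, 5 mM glucose, 0.4 mM ATP, 4 U/ml G6PDH; 10 nM each GST-GCK/FLAG-GKRP. Kinetic fluorescence read, 1/min × 30 min. Normalized: DMSO ± enzyme = max/min.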

[10] = molecular target: T1, Hexokinase-4 (Homo sapiens) + Glucokinase regulatory protein (Homo sapiens); assay: qHTS assay for inhibitors of recombinant human GCK-GKRP interaction: HTRF assay (AID 743207; active = well fitted curve in the direction sought with a large enough effect; an effect the other way counts as inactive or inconclusive;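 also: 0% = DMSO with GCK present and -100% = DMSO wells lacking GCK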)
Summary of the method: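 5 nM GST-GCK + 5 nM FLAG-GKRP + 2 uM S6P, pH 7.1 buffer (25 mM Hepes, 2 mM MgCl2, 25 mM KCl, 1 mM DTT, Tween/BSA); pin-transferred cpd; anti-FLAG XL665/anti-GST K; 60 min RT; HTRF.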

[11] = qHTS assay for small molecule antagonists of the retinoid-related orphan receptor gamma (ROR-gamma) signaling pathway - cell viability counter screen (AID 720652; active = well fitted curve in the direction sought with a large enough effect in the repeat runs; an effect the other way counts as inactive or inconclusive;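 also: compound exposure lasted 16 hr before ATP read; % is scaled to controls: 0 for no effect and ±100 for the full control effect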)
Summary of the method: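 Luminescence from CellTiter-Glo after 30 min at room temperature reported cellular ATP as the cytotoxicity measure. Cells were the CHO reporter line with doxycycline-induced ROR-gamma expression, exposed to compound for 16 hr at 37 C.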

[12] = qHTS assay for cell viability of HEK293 cells (AID 743288; active = well fitted curve in the direction sought with a large enough effect; an effect the other way counts as inactive or inconclusive; also: nearly all actives have a fitted effect of over 50% in size; also: potency is read from the fitted curve at half-maximal effect; as to max response: % is scaled to controls: 0 for no effect and ±100 for the full control effect); conditions: ATP luminescence (CellTiter-Glo), 18 h; max response: stronger effect = lower value
Summary of the method: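 HEK293 parental, 2,000 cells/well; ≥5 h pre-incubation 37 C; pintool compound addition; 18 h, 37 C; CellTiter-Glo 30 min RT; luminescence read.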

[13] = qHTS assay for cell viability of the p53RE-bla HCT-116 cell line (AID 743292; active = well fitted curve in the direction sought with a large enough effect; an effect the other way counts as inactive or inconclusive; also: nearly all actives have a fitted effect of over 55% in size; also: potency is read from the fitted curve at half-maximal effect)
Summary of the method: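 After plating at 4,000 cells per well and a 5 h rest at 37 C, HCT-116 cells carrying p53RE-bla received test chemicals in DMSO. Sixteen hours later at 37 C, CellTiter-Glo was added and luminescence recorded following 30 min at room temperature.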

[14] = molecular target: Arylsulfatase A (Homo sapiens) (UniProt P15289); assay: qHTS screen for enhancers of Arylsulfatase A (ASA1): LOPAC Validation Assay (AID 720538; active = well fitted curve in the direction sought with a large enough effect; an effect the other way counts as inactive or inconclusive)
Chain of Arylsulfatase A (Homo sapiens) (P15289 whole entry, looked up): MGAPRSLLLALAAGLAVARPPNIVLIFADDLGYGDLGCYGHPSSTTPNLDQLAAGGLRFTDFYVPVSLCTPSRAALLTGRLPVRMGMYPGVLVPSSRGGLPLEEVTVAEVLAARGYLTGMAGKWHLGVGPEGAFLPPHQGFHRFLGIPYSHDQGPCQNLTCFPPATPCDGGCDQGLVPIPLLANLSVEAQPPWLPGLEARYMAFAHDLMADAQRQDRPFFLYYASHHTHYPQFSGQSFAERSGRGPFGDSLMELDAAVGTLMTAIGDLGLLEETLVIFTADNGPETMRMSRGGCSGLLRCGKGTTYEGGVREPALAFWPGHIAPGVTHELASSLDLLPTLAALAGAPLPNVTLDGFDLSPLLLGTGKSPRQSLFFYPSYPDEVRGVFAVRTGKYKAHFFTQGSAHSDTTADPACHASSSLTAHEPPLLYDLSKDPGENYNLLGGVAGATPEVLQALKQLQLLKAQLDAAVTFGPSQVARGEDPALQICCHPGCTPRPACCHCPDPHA
Summary of the method: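 MLD patient fibroblasts (SV40, ASA-I179S), 1536-well; adhere 6 hrs; cpd 48h, 37 degree C, 5% CO2; pNCS 0.5mM final in lysis buffer, 14h RT; stop 1N NaOH final; fluor. Ex525/Em598.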

[15] = qHTS assay for small molecule agonists of the antioxidant response element (ARE) signaling pathway measured by Nrf2-dependant transcriptional activity - cell viability counter screen (AID 720653; active = well fitted curve in the direction sought with a large enough effect in the repeat runs; an effect the other way counts as inactive or inconclusive; also: potency is read from the fitted curve at half-maximal effect; as to max response: % is scaled to controls: 0 for no effect and ±100 for the full control effect); conditions: ARE-bla HepG2 viability, CellTiter-Glo ATP luminescence, 16 h; max response: stronger effect = lower value
Summary of the method: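 Cytotoxicity counter screen: intracellular ATP quantified by CellTiter-Glo luminescence in the same ARE-bla HepG2 plates, after 16 h compound exposure and a 2 h beta-lactamase substrate step.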

[16] = qHTS profiling for inhibitors of Plasmodium falciparum (3D7) proliferation (AID 743322);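 also: infected erythrocytes exposed to compound for 72 h before lysis; 100% = DMSO vehicle wells and 0% = 0.29 µM artemisinin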; conditions: P. falciparum 3D7 proliferation; at 28.7 µM (top of the series) unless noted
Summary of the method: as §1

[17] = qHTS profiling for inhibitors of Plasmodium falciparum (HB3) proliferation (AID 743324; active = well fitted curve in the direction sought with a large enough effect; an effect the other way counts as inactive or inconclusive;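 also: 100% = DMSO vehicle wells and 0% = artemisinin-treated control wells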); conditions: Plasmodium falciparum HB3 blood-stage proliferation; at 28.7 µM (top of the series) unless noted
Summary of the method: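 P. falciparum HB3 grown in erythrocytes (0.3% parasitemia, 2.5% hematocrit final) with compound for 72 h at 37 C, 5% CO2. Parasite DNA detected by SYBR Green after saponin/triton lysis overnight; normalized to 0.29 uM artemisinin and DMSO.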

[18] = qHTS assay for small molecule agonists of the antioxidant response element (ARE) signaling pathway measured by Nrf2-dependant transcriptional activity (AID 720636; active = well fitted curve in the direction sought with a large enough effect in the repeat runs; an effect the other way counts as inactive or inconclusive;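 also: HepG2 cells with an ARE-driven luciferase reporter; % of control where 0% means no effect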)
Summary of the method: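 ONE-Glo luminescence, read 30 min after reagent addition at room temperature, reflected ARE reporter activity in HepG2 cells that had been incubated with compound for 16 hr at 37 C in 1% dialyzed FBS.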

COC(=O)N[C@H](C(=O)N[C@@H](Cc1ccccc1)[C@@H](O)CN(Cc1ccc(-c2ccccn2)cc1)NC(=O)[C@@H](NC(=O)OC)C(C)(C)C)C(C)(C)C
max response [1]: -11.7% (inactive)
parasite growth, % of DMSO control [2]: 7.5%
parasite growth remaining, % of DMSO control (lower = more inhibition) [3]: 18.2%
parasite growth, % of control (lower = inhibition) [4]: 34.6%
growth, % of control [5]: 9.81%

CC1=C(C)C(=O)C(C(CCCCCC(=O)O)c2ccccc2)=C(C)C1=O (stereo not drawn)
max response [1]: -7.88% (inactive)
parasite growth, % of DMSO control [2]: 50.6%
parasite growth remaining, % of DMSO control (lower = more inhibition) [3]: 87.9%
parasite growth, % of control (lower = inhibition) [4]: 46%
growth, % of control [5]: 74.4%

COc1cc2c(cc1OC)C1CC(=O)C(CC(C)C)CN1CC2 (stereo not drawn)
outcome [6]: inactive
outcome [7]: inactive
Potency [8]: inactive
outcome [9]: inactive
outcome [10]: inactive
max response [1]: 30.1% (inactive)
parasite growth, % of DMSO control [2]: 82.2%
parasite growth remaining, % of DMSO control (lower = more inhibition) [3]: 7.77%
parasite growth, % of control (lower = inhibition) [4]: 77.8%
growth, % of control [5]: 67.9%

Cc1cc(O)c2c(c1)C(=O)c1cc(O)cc(O)c1C2=O
outcome [6]: inactive
outcome [7]: inactive
Potency [8]: inactive
outcome [11]: inactive
outcome [9]: inactive
outcome [10]: inactive
max response [1]: 14.5% (inactive)
Potency [12]: 44.7 µM (active)
Potency [13]: 31.6 µM (active)
growth, % of control [5]: 98.6%

c1cnc2cc3c(cc2n1)C1CNCC3C1
max response [1]: -11.9% (inactive)
parasite growth remaining, % of DMSO control (lower = more inhibition) [3]: 96.8%
parasite growth, % of control (lower = inhibition) [4]: 52.2%
growth, % of control [5]: 68.4%

CC(S)C(=O)NCC(=O)O (stereo not drawn)
max response [1]: -4.83% (inactive)
parasite growth, % of DMSO control [2]: 95.6%
parasite growth remaining, % of DMSO control (lower = more inhibition) [3]: 123%
parasite growth, % of control (lower = inhibition) [4]: 91.7%
growth, % of control [5]: 95.5%

CC1(C)C(=O)N(CCN2CCC(C(=O)c3ccc(F)cc3)CC2)c2ccccc21
Potency [14]: inactive
outcome [6]: inactive
outcome [7]: inactive
Potency [8]: inactive
outcome [9]: inactive
outcome [10]: inactive
max response [1]: 6.71% (inactive)
parasite growth, % of DMSO control [2]: 49%
parasite growth remaining, % of DMSO control (lower = more inhibition) [3]: 15.4%
parasite growth, % of control (lower = inhibition) [4]: 26.2%
growth, % of control [5]: 34.5%

O=C(CS(=O)Cc1ccco1)NCC=CCOc1cc(CN2CCCCC2)ccn1 (stereo not drawn)
parasite growth, % of DMSO control [2]: 78%
parasite growth remaining, % of DMSO control (lower = more inhibition) [3]: 95.7%
growth, % of control [5]: 86.8%

Cc1ncc([N+](=O)[O-])n1CC(C)O (stereo not drawn)
max response [1]: 9.98% (inactive)
parasite growth, % of DMSO control [2]: 94.7%
parasite growth remaining, % of DMSO control (lower = more inhibition) [3]: 95.7%
parasite growth, % of control (lower = inhibition) [4]: 94.8%
growth, % of control [5]: 99.2%

COc1c(O)cc2c(c1O)[C@@H]1O[C@H](CO)[C@@H](O)[C@H](O)[C@H]1OC2=O
max response [1]: 0.91% (inactive)
parasite growth, % of DMSO control [2]: 92.9%
parasite growth remaining, % of DMSO control (lower = more inhibition) [3]: 100%
parasite growth, % of control (lower = inhibition) [4]: 81.9%
growth, % of control [5]: 116%

CC(=O)O[C@H]1C(=O)[C@@]2(C)C([C@H](OC(=O)c3ccccc3)[C@]3(O)C[C@H](OC(=O)[C@H](O)[C@@H](NC(=O)c4ccccc4)c4ccccc4)C(C)=C1C3(C)C)[C@]1(OC(C)=O)CO[C@@H]1C[C@@H]2O (stereo partly drawn)
Potency [14]: inactive
outcome [6]: inactive
outcome [7]: inactive
Potency [8]: inactive
outcome [9]: inactive
outcome [10]: inactive
parasite growth, % of DMSO control [2]: 5.85%
parasite growth remaining, % of DMSO control (lower = more inhibition) [3]: 14.4%
parasite growth, % of control (lower = inhibition) [4]: 11.8%
growth, % of control [5]: 4.22%

CN(C)c1ccc2nc3ccc(=[N+](C)C)cc-3sc2c1
Potency [15]: 10 µM (active)
Potency [1]: 166 nM (active) and 303 nM (active)
Potency [12]: 11.2 µM (active)
Potency [13]: 28.2 µM (active)
remaining parasite growth % (stronger effect = lower value) [16]: 1.85% [at 57.5 µM]
remaining proliferation (% of control), lower = more inhibition [17]: 14.3% [at 57.5 µM]
parasite growth, % of DMSO control [2]: 60.1% and 20%
parasite growth remaining, % of DMSO control (lower = more inhibition) [3]: 16.9% and 18.5%
parasite growth, % of control (lower = inhibition) [4]: 6.81% and 13.3%
growth, % of control [5]: 43.4% and 10.1%

CC(=O)Nc1ccc(O)cc1
Potency [18]: inactive
outcome [11]: inactive
max response [15]: -1.61% (inactive) and -10.9% (inactive)
max response [12]: -9.69% (inactive) and -0.289% (inactive)
Potency [13]: inactive

CC(C)(S)[C@@H](N)C(=O)O
max response [1]: 21.3% (inactive)
parasite growth remaining, % of DMSO control (lower = more inhibition) [3]: 127%
parasite growth, % of control (lower = inhibition) [4]: 76.1%
growth, % of control [5]: 95.7%

COCCCN1CCC(NC(=O)c2cc(Cl)c(N)c3c2OCC3)CC1
parasite growth remaining, % of DMSO control (lower = more inhibition) [3]: 51.1%
parasite growth, % of control (lower = inhibition) [4]: 38%
growth, % of control [5]: 15.7%

N=C(N)c1ccc2cc(OC(=O)c3ccc(N=C(N)N)cc3)ccc2c1
max response [1]: 6.62% (inactive)
parasite growth remaining, % of DMSO control (lower = more inhibition) [3]: 9.8%
parasite growth, % of control (lower = inhibition) [4]: 14%
growth, % of control [5]: 12.8%

CCC(C)(Oc1ccc(C2(c3ccc(OC(C)(CC)C(=O)O)cc3)CCCCC2)cc1)C(=O)O (stereo not drawn)
max response [1]: 16.5% (inactive)
parasite growth remaining, % of DMSO control (lower = more inhibition) [3]: 98.3%
parasite growth, % of control (lower = inhibition) [4]: 73.7%
growth, % of control [5]: 107%

COC1=C(OC)C(=O)C(CCCCCCCCCCO)=C(C)C1=O
max response [1]: -5.2% (inactive)
parasite growth, % of DMSO control [2]: 61.7%
parasite growth remaining, % of DMSO control (lower = more inhibition) [3]: 84.8%
parasite growth, % of control (lower = inhibition) [4]: 32.3%
growth, % of control [5]: 73.4%

Source: PubChem BioAssay (NCATS)
